Measurements: PubChem BioAssay (Tox21)
Results filed as inconclusive are left out. Calls of active or inactive are those of the source. Unless noted, the call rests on the fitted dose curve; in most records, active means well fitted curve in the direction sought with a large enough effect in the repeat runs; inconclusive means weak or mixed curves; inactive means no such curve, though single readings can be large; an effect the other way counts as inactive or inconclusive.

Key:
[1] = qHTS assay to identify small molecule antagonists of the estrogen related receptor (ERR) signaling pathway - cell viability counter screen (AID 1224818);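 further: series mostly up to about 46 µM; viability measured after 17.5 h of compound exposure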
In short: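 Quantitative high-throughput viability counter screen in ERR cells. Compounds (DMSO) incubated 17.5 h at 37 C; read-out was CellTiter-Fluor fluorescence.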

[2] = qHTS assay to identify small molecule antagonists of the estrogen related receptor (ERR) signaling pathway (AID 1224819; further: nearly all actives have a fitted effect of over 50% in size; further: potency means the concentration at half of the fitted maximal effect)
In short: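 ERR reporter cell line (NTP) plated at 2,000 cells/well, settled 6 h at 37C/5% CO2, then exposed to LOPAC compounds for 18 h at 37C. One-Glo luciferase luminescence read after 30 min at room temperature.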

[3] = qHTS assay to identify small molecule agonists of the estrogen related receptor (ERR) signaling pathway (AID 1224820)
In short: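 Luminescence readout (One-Glo, 30 min RT) from NTP-supplied ERR cell line exposed to compounds for 18 h at 37 C. Cells seeded 2,000 per well and pre-incubated 6 h before pin-tool compound transfer.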

[4] = qHTS assay to identify small molecule antagonists of the estrogen related receptor signaling pathway with the pleiotropic PPARgamma coactivator (PGC) cell viability counter screen (AID 1224822; further: series mostly up to about 46 µM)
In short: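 Cytotoxicity in the PGC/ERR cell line is assessed with CellTiter-Fluor, read as fluorescence intensity 30 min after reagent addition, following 17.5 h compound treatment at 37 C.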

[5] = qHTS assay to identify small molecule agonists of the estrogen related receptor signaling pathway with the pleiotropic PPARgamma coactivator (PGC) (AID 1224823)
In short: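 Luminescence readout (One-Glo, 30 min RT) from PGC/ERR cell line treated 18 h at 37 C with pin-tool-delivered DMSO compound solutions; cells plated 6 h before dosing. Quantitative HTS format.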

[6] = tested on: estrogen-related receptor alpha (ERRalpha) with PGC-1alpha coactivator, human; experiment: qHTS assay to identify small molecule antagonists of the estrogen related receptor signaling pathway with the pleiotropic PPARgamma coactivator (PGC) (AID 1224821; calls by dose curve;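 further: series mostly up to about 46 µM; lower luminescence signal means antagonism of PGC/ERR signalling; nearly all actives have a fitted effect of over 50% in size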)
In short: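 PGC/ERR reporter cells; 6 h pre-incubation 37 C/5% CO2; pin-tool compound in DMSO, 18 h 37 C; One-Glo added, 30 min RT; luminescence read. qHTS antagonist mode.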

[7] = qHTS assay for small molecule agonists of the p53 signaling pathway (AID 651631; calls by dose curve; further: nearly all actives have a fitted effect of over 15% in size)
In short: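 Read-out is beta-lactamase FRET fluorescence measured 2 h after substrate addition at room temperature, in HCT-116 cells with a p53 response element-driven reporter exposed to compounds for 16 h at 37 °C.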

[8] = qHTS assay for small molecules that induce genotoxicity in human embryonic kidney cells expressing luciferase-tagged ATAD5 (AID 651632); further: nearly all actives have a fitted effect of over 15% in size
In short: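 Quantitative HTS in HEK293T expressing luciferase-tagged ATAD5, whose levels rise upon DNA damage. Exposure ran 16 hr at 37C and 5% CO2, with luminescence read 30 min after Amplite addition at room temperature.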

[9] = qHTS assay for small molecules that induce genotoxicity in human embryonic kidney cells expressing luciferase-tagged ATAD5 - cell viability (AID 651634; calls by dose curve; further: nearly all actives have a fitted effect of over 25% in size)
In short: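 After 15.5 hr incubation with compound at 37C, 5% CO2, HEK293T ATAD5-luciferase cells received CellTiter-Fluor reagent; fluorescence intensity was quantified following 30 min at 37C.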

[10] = qHTS assay for small molecule disruptors of the mitochondrial membrane potential - cell viability (AID 720634; calls by dose curve;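 further: human HepG2 liver cancer cells; series mostly up to about 83 µM; nearly all actives have a fitted effect of over 20% in size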)
In short: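 ATP-based luminescent viability readout (CellTiter-Glo, 30 min, room temperature) in HepG2 cells multiplexed with the m-MPI membrane potential dye; compound exposure lasted 1 hr at 37 C.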

[11] = qHTS assay to test for compound auto fluorescence at 590 nm (red) in HepG2 cells (AID 720674)
In short: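 Seeding: 2,000 HepG2 cells/well, MEM/10% FBS, overnight 37 C. Dosing: compound vs DMSO. Incubation: 1 hr, 37 C, 5% CO2. Read: fluorescence 540 ex/590 em, Rose Bengal sodium as red reference.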

[12] = qHTS assay to test for compound auto fluorescence at 535 nm (green) in HepG2 cells (AID 720675)
[13] = qHTS assay to test for compound auto fluorescence at 460 nm (blue) in HEK293 cells (AID 720678)
In short: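 Cells were seeded and left to adhere for 4-5 hr at 37C. Compounds were then pin-transferred. After an overnight incubation at 37C under 5% CO2, intrinsic fluorescence at 405/460 nm was measured and referenced to triamterene.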

[14] = qHTS assay to test for compound auto fluorescence at 590 nm (red) in HEK293 cells (AID 720679)
In short: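 Each well held 2,000 HEK293 cells in medium containing 10% dialyzed FBS. Following 4-5 hr attachment at 37C, 23 nL test compound or DMSO was added; plates sat overnight, and red fluorescence (540/590nm) was recorded.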

[15] = qHTS assay to test for compound auto fluorescence at 535 nm (green) in HEK293 cells (AID 720680)
[16] = qHTS assay to test for compound auto fluorescence at 460 nm (blue) in HEK293 cell free culture (AID 720681)
In short: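 Compounds were added to cell-free DMEM with 10% FBS and fluorescence read directly. The blue channel used 405 nm excitation and 460 nm emission, with triamterene as the reference fluorophore.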

[17] = qHTS assay to test for compound auto fluorescence at 535 nm (green) in HEK293 cell free culture (AID 720682)
In short: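 Fluorescein serves as the green reference fluorophore; each compound's intrinsic emission at 535 nm (excitation 485 nm) is reported as an equivalent amount of that dye, measured in serum-containing DMEM without cells.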

[18] = qHTS assay to test for compound auto fluorescence at 590 nm (red) in HEK293 cell free culture (AID 720683)
In short: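 Cell-free wells of DMEM with 10% FBS received compound, and intrinsic fluorescence was read at excitation/emission 540/590 nm. Values expressed as equivalence to Rose Bengal sodium.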

[19] = qHTS assay to test for compound auto fluorescence at 590 nm (red) in HepG2 cell free culture (AID 720684)
In short: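 Rose Bengal sodium served as the reference for red signal. Test compounds were dispensed into serum-containing MEM (10% FBS) without cells, and plates were read at 540/590 nm.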

[20] = qHTS assay to test for compound auto fluorescence at 460 nm (blue) in HepG2 cell free culture (AID 720685)
In short: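 Cell-free plates of MEM plus 10% FBS received 23 nL compound or DMSO vehicle; blue-channel (405/460 nm) intensity scored against triamterene as reference fluorophore.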

[21] = qHTS assay to test for compound auto fluorescence at 535 nm (green) in HepG2 cell free culture (AID 720686)
[22] = qHTS assay to test for compound auto fluorescence at 460 nm (blue) in HepG2 cells (AID 720687)
In short: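 HepG2 cells in MEM with 10% FBS, attached overnight at 37 C, were exposed to compound or DMSO for 1 hr at 37 C, 5% CO2. Blue fluorescence was read at 405/460 nm, with triamterene as reference fluorophore.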

[23] = qHTS assay to identify small molecule antagonists of the glucocorticoid receptor (GR) signaling pathway - cell viability counter screen (AID 720693); further: nearly all actives have a fitted effect of over 55% in size
[24] = qHTS assay for identifying genotoxic compounds that show differential cytotoxicity against isogenic chicken DT40 cell lines with known DNA damage response pathways - Rev3 mutant cell line (AID 743014); further: nearly all actives have a fitted effect of over 55% in size
[25] = qHTS assay for identifying genotoxic compounds that show differential cytotoxicity against isogenic chicken DT40 cell lines with known DNA damage response pathways - Rad54/Ku70 mutant cell line (AID 743015); further: nearly all actives have a fitted effect of over 60% in size
[26] = qHTS assay to identify small molecule antagonists of the androgen receptor (AR) signaling pathway - cell viability counter screen (AID 743033; further: nearly all actives have a fitted effect of over 45% in size)
[27] = biological target: Estrogen receptor (Homo sapiens) (UniProt P03372); experiment: qHTS assay to identify small molecule antagonists of the estrogen receptor alpha (ER-alpha) signaling pathway (AID 743069; active means well fitted curve in the direction sought with a large enough effect in the signal ratio in the repeat runs, not every such curve was filed as active; the % refers to the signal ratio)
Sequence of Estrogen receptor (Homo sapiens) (P03372 whole entry, looked up): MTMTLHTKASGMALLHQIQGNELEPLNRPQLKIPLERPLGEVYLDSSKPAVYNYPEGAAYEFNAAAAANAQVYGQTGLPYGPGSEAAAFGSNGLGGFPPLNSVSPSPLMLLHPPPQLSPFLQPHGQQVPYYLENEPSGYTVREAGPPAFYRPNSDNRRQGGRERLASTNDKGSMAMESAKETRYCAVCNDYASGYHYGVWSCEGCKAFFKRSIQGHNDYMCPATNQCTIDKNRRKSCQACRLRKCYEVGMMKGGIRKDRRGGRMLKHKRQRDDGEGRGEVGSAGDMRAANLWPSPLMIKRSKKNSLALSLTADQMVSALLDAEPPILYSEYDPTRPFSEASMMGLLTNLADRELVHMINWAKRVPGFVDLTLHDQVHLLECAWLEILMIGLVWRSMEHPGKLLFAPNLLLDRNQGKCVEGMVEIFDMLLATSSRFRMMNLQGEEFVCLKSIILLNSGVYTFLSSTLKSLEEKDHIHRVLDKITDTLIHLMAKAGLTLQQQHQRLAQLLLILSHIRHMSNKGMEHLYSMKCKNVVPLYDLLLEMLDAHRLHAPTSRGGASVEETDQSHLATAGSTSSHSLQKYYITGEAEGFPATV
In short: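 Beta-lactamase FRET fluorescence is read after 2 hr at room temperature with LiveBLAzer B/G substrate. Before that, ER-alpha-bla HEK293 cells sit 4 hr after plating, then receive compound plus 17beta-estradiol and incubate 18 hr at 37C.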

[28] = qHTS assay to identify small molecule antagonists of the estrogen receptor alpha (ER-alpha) signaling pathway - cell viability counter screen (AID 743074; calls by dose curve;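 further: HEK293 cells carrying ER-alpha-UAS-bla reporter stimulated with 17beta-estradiol; nearly all actives have a fitted effect of over 45% in size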)
[29] = biological target: Estrogen receptor (Homo sapiens) (UniProt P03372); experiment: qHTS assay to identify small molecule agonists of the estrogen receptor alpha (ER-alpha) signaling pathway (AID 743075; calls by dose curve;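 further: HEK293 GripTite cells with ER-alpha and UAS-driven beta-lactamase reporter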)
[30] = biological target: Estrogen receptor (Homo sapiens) (UniProt P03372); experiment: qHTS assay to identify small molecule agonists of the estrogen receptor alpha (ER-alpha) signaling pathway using the BG1 cell line (AID 743079); further: nearly all actives have a fitted effect of over 20% in size
[31] = qHTS assay to identify small molecule antagonists of the estrogen receptor alpha (ER-alpha) signaling pathway using the BG1 cell line (AID 743080; calls by dose curve; further: series mostly up to about 70 µM; nearly all actives have a fitted effect of over 25% in size)
In short: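 Antagonist mode: compounds in DMSO were pinned onto BG1-Luc-4E2 cells alongside 17beta-estradiol agonist, incubated 21.5 h, and ERE-driven luciferase measured with ONE-Glo. Cytotoxicity was multiplexed using CellTiter-Fluor fluorescence.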

[32] = qHTS assay to identify small molecule antagonists of the estrogen receptor alpha (ER-alpha) signaling pathway using the BG1 cell line - cell viability counter screen (AID 743081);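 further: compound given together with 17beta-estradiol as the ER stimulus; series mostly up to about 70 µM; nearly all actives have a fitted effect of over 45% in size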
[33] = qHTS assay to identify aromatase inhibitors - cell viability counter screen (AID 743084);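 further: cells stimulated with testosterone during compound exposure; nearly all actives have a fitted effect of over 55% in size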
[34] = biological target: Aryl hydrocarbon receptor (Homo sapiens) (UniProt P35869); experiment: qHTS assay to identify small molecule that activate the aryl hydrocarbon receptor (AhR) signaling pathway (AID 743085);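 further: HG2L7.5c1 human HepG2 liver cells with stably integrated DRE-driven firefly reporter; series mostly up to about 70 µM; nearly all actives have a fitted effect of over 15% in size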
Sequence of Aryl hydrocarbon receptor (Homo sapiens) (P35869 whole entry, looked up): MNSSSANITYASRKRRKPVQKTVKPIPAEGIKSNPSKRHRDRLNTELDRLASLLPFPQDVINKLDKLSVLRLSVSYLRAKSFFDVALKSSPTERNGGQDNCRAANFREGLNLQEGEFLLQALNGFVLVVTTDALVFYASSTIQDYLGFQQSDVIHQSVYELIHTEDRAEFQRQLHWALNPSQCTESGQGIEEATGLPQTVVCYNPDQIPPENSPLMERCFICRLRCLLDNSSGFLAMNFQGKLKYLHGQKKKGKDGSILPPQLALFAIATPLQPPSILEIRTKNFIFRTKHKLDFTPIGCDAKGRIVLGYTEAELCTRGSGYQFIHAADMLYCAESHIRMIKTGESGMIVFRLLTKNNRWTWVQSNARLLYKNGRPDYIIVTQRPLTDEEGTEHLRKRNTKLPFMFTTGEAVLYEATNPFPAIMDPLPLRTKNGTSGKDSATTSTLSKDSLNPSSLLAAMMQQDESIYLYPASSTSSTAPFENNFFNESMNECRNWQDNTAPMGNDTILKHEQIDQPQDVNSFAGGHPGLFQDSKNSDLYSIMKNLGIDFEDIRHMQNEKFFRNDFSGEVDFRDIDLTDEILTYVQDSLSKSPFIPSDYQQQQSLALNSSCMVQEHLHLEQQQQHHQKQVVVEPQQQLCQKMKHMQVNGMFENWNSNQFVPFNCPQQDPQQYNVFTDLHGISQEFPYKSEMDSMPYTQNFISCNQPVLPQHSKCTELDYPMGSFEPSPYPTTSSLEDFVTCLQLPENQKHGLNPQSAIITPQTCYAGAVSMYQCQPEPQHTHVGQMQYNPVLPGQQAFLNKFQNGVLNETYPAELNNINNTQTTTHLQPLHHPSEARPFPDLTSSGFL
In short: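 Cell line HG2L7.5c1 (human hepatoma, 20× DRE-luc). Plated, 5 h 37C, compound/DMSO added, 24 h 37C. CellTiter-Fluor 30 min 37C → fluorescence; then ONE-Glo 30 min RT → luminescence.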

[35] = qHTS assay to identify small molecule that activate the aryl hydrocarbon receptor (AhR) signaling pathway - cell viability counter screen (AID 743086);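 further: HepG2 liver cells carrying the AhR DRE luciferase reporter; series mostly up to about 70 µM; nearly all actives have a fitted effect of over 45% in size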
In short: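 HepG2-AhR-luc (HG2L7.5c1) cells, 4000/well, treated 24 h at 37 C with compound; viability measured as CellTiter-Fluor fluorescence after 30 min in the same wells as the luciferase read.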

[36] = biological target: Nuclear receptor subfamily 1 group I member 2 (Rattus norvegicus) (UniProt Q9R1A7); experiment: Rat pregnane X receptor (rPXR) activation by small molecules, qHTS assay (AID 1346983); details: rPXR luciferase reporter cells, One-Glo luminescence, 24 h; max activation: hits give high values; further: nearly all actives have a fitted effect of over 20% in size
Sequence of Nuclear receptor subfamily 1 group I member 2 (Rattus norvegicus) (Q9R1A7 whole entry, looked up): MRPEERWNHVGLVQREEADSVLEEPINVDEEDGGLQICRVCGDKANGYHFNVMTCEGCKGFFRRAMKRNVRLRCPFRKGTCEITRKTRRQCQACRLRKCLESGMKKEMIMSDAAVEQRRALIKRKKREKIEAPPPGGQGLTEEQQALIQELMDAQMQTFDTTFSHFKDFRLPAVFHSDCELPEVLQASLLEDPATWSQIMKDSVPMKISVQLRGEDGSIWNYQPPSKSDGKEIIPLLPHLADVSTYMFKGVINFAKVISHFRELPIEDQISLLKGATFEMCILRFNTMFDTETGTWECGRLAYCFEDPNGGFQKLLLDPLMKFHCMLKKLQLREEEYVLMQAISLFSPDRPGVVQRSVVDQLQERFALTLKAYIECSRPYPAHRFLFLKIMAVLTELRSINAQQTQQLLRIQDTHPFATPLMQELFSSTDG
In short: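 Cell-based rPXR activation assay: rPXR cells, 2,000 per well, rested 5hr at 37 C, then exposed to compounds in DMSO for 24 hr at 37 C. Luciferase activity read by One-Glo luminescence after 30 min at room temperature.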

[37] = biological target: Nuclear receptor subfamily 1 group I member 2 (Homo sapiens) (UniProt O75469); experiment: CYP3A4 induction through human pregnane X receptor (PXR) by small molecules, qHTS assay (AID 1346984); further: nearly all actives have a fitted effect of over 40% in size
In short: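 Induction measured in HepG2-based DPX-2 cells co-expressing human PXR and a CYP3A4 promoter-driven luciferase. After a 24-hour compound exposure, cells received CYP3A4 luciferin substrate at 3uM final for 3 hours, and light output was then recorded.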

[38] = biological target: Nuclear receptor subfamily 1 group I member 2 (Homo sapiens) (UniProt O75469); experiment: Human pregnane X receptor (PXR) activation by small molecules, qHTS assay (AID 1346985); further: nearly all actives have a fitted effect of over 40% in size
In short: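 DPX-2 cells (HepG2 co-transfected with a PXR response element and a CYP3A4-promoter luciferase construct) were seeded at 2,000 per well, rested 5 hr at 37C, then exposed to DMSO-dissolved compounds for 24 hr. Activation was read as luciferase luminescence.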
On the % scale 0 is the no-effect control and ±100 the full control effect.

CC[C@@]1(O)C(=O)OCc2c1cc1n(c2=O)Cc2cc3ccccc3nc2-1
inactive: Potency [1] | Potency [3] | Potency [4] | Potency [5]
active: Potency [2] 123 nM

C=CCN1CC[C@]23CCCCC2[C@H]1Cc1ccc(O)cc13 (some centres undefined)
inactive: Potency [1] | Potency [2] | Potency [6] | Potency [4]

C[C@]12N[C@H](Cc3ccccc31)c1ccccc12
inactive: Potency [7] | Potency [8] | Potency [9] | Potency [10] | outcome [11] | Potency [12] | Potency [13] | outcome [14] | Potency [15] | Potency [16] | Potency [17] | outcome [18] | outcome [19] | Potency [20] | Potency [21] | Potency [22] | Potency [23] | Potency [24] | Potency [25] | Potency [26] | Potency [27] | Potency [28] | Potency [29] | Potency [30] | Potency [31] | Potency [32] | Potency [33] | Potency [34] | Potency [35] | Potency [1] | Potency [2] | Potency [3] | Potency [6] | Potency [4] | Potency [5] | max activation [36] -5.86% | Potency [37] | Potency [38]

CCCN1CCc2cc(O)cc3c2[C@H]1Cc1ccc(O)c(O)c1-3
inactive: Potency [1] | Potency [2] | Potency [3] | Potency [6] | Potency [5]

C[N+]1(C)C2CC(OC(=O)[C@H](CO)c3ccccc3)CC1C1OC12 (some centres undefined)
inactive: Potency [1] | Potency [4]
